Data reported in PubChem BioAssay (EPA / NIEHS).
Calls of active or inactive are those of the source. Rule for the calls: active = hit-call score of the fitted dose curve at least 0.9, where 1 is the maximum; inactive = score below 0.9.

Columns and labels:
Settings in all cases: primary human HUVEC with PBMC; actives raise or lower the signal
[1] = read-out: Macrophage colony-stimulating factor (MCSF), CSF1 (gene 1435); assay: BSK_LPS_MCSF: BioMAP Diversity Plus: LPS Assay for Macrophage colony-stimulating factor (MCSF) Biomarker Activity (AID 2283083)
How it was run: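 ELISA readout of M-CSF after 24 h compound exposure in a human endothelial/PBMC co-culture. Activity, in either direction, is fitted relative to DMSO vehicle.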

[2] = read-out: Tissue Factor, F3 (gene 2152); assay: BSK_LPS_TissueFactor: BioMAP Diversity Plus: LPS Assay for Tissue Factor Biomarker Activity (AID 2283084)
How it was run: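 ELISA signal for cell-surface Tissue Factor (CD142) was read 24 h after compound dosing of an LPS-stimulated human endothelial–PBMC primary co-culture. Gain or loss of signal was scored relative to DMSO.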

[3] = read-out: Tumor necrosis factor (Homo sapiens) (UniProt P01375); assay: BSK_LPS_TNFa: BioMAP Diversity Plus: LPS Assay for Tumour Necrosis Factor alpha (TNFa) Biomarker Activity (AID 2283085)
How it was run: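 Human umbilical vein endothelial cells co-cultured with PBMC were exposed to test chemical and TNFa measured by ELISA 24 h after dosing. Bidirectional curve fitting was done relative to DMSO as negative control and baseline.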

[4] = read-out: Vascular cell adhesion molecule 1 (VCAM1), VCAM1 (gene 7412); assay: BSK_LPS_VCAM1: BioMAP Diversity Plus: LPS Assay for Vascular cell adhesion molecule 1 (VCAM1) Biomarker Activity (AID 2283086)
How it was run: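 Human umbilical vein endothelial cells co-cultured with peripheral blood mononuclear cells under LPS stimulation were exposed to test chemical for 24 h. VCAM-1 levels were then measured by ELISA, with bidirectional curve fitting relative to DMSO as negative control and baseline.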

CD38, CD38 (gene 952) = assay: BSK_SAg_CD38: BioMAP Diversity Plus: SAg Assay for CD38 Biomarker Activity (AID 2283087)
How it was run: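 Fluorescence ELISA of cell-surface CD38 served as the read-out, with either increase or decrease fitted against DMSO controls. Cells were a human umbilical vein endothelium plus PBMC co-culture under SEB/TSST-1 stimulation, measured 24 h after dosing.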

CD40, CD40 (gene 958) = assay: BSK_SAg_CD40: BioMAP Diversity Plus: SAg Assay for CD40 Biomarker Activity (AID 2283088)
How it was run: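 Compounds were dosed onto a human primary endothelial–PBMC co-culture, and after 24 h CD40 was quantified by ELISA using a fluorescence signal. Activity in either direction was fitted relative to DMSO.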

CD69, CD69 (gene 969) = assay: BSK_SAg_CD69: BioMAP Diversity Plus: SAg Assay for CD69 Biomarker Activity (AID 2283089);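 for AC50: cell surface CD69 protein quantified by ELISA with fluorescence detection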
How it was run: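 ELISA, fluorescence read-out: CD69 on human umbilical vein endothelial cell + PBMC co-culture, 24 h post-dosing. Gain or loss of signal fitted bidirectionally against DMSO baseline.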

[5] = read-out: Monocyte Chemoattractant Protein-1 (MCP1), CCL2 (gene 6347); assay: BSK_SAg_MCP1: BioMAP Diversity Plus: SAg Assay for Monocyte Chemoattractant Protein-1 (MCP1) Biomarker Activity (AID 2283090)
How it was run: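 MCP-1 levels in the endothelial–PBMC SAg co-culture were quantified by ELISA at 24 h post-dosing; both increases and decreases versus DMSO scored. Cytotoxicity monitored by SRB total protein in parallel cultures.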

[6] = read-out: Monokine induced gamma interferon (MIG), CXCL9 (gene 4283); assay: BSK_SAg_MIG: BioMAP Diversity Plus: SAg Assay for Monokine induced gamma interferon (MIG) Biomarker Activity (AID 2283092)
How it was run: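 ELISA readout of MIG/CXCL9; primary human umbilical vein endothelial cells co-cultured with peripheral blood mononuclear cells; 24 h post-dose; gain/loss fit vs DMSO baseline.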

[7] = read-out: E-selectin (Homo sapiens) (UniProt P16581); assay: BSK_SAg_Eselectin: BioMAP Diversity Plus: SAg Assay for Eselectin Biomarker Activity (AID 2283091)
How it was run: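 Co-culture: HUVEC + PBMC. Dose compound; 24 h. ELISA for E-selectin. Bidirectional fit vs DMSO.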

Measured: AC50

Chain of Tumor necrosis factor (Homo sapiens) (P01375 whole entry, looked up): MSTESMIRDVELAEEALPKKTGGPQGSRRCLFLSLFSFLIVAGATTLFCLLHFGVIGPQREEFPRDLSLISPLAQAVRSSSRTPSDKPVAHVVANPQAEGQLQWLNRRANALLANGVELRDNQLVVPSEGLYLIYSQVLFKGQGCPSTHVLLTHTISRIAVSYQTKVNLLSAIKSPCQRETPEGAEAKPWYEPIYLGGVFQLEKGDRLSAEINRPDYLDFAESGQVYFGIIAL
Chain of E-selectin (Homo sapiens) (P16581 whole entry, looked up): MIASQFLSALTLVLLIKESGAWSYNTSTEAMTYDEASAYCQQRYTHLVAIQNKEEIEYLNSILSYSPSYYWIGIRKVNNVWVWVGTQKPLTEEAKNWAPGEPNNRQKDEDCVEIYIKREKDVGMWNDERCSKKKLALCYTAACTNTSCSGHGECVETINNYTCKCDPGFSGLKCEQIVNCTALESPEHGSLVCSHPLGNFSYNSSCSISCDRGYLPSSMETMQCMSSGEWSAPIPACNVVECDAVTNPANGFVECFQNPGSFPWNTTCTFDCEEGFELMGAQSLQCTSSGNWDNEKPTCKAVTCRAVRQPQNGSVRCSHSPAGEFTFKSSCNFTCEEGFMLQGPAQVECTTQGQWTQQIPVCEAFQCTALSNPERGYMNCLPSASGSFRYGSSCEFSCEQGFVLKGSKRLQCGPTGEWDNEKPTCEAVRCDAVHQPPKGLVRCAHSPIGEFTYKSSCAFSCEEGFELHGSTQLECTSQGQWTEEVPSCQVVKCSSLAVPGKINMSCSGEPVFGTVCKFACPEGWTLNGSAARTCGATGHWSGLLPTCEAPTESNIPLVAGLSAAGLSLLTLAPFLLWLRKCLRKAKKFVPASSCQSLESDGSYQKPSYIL

COC(=O)CC(=O)OC
not listed: [7]
inactive: all other assays above

O=C(OC[C@H]1O[C@@H](OC(=O)c2cc(O)c(O)c(OC(=O)c3cc(O)c(O)c(O)c3)c2)[C@H](OC(=O)c2cc(O)c(O)c(OC(=O)c3cc(O)c(O)c(O)c3)c2)[C@@H](OC(=O)c2cc(O)c(O)c(OC(=O)c3cc(O)c(O)c(O)c3)c2)[C@@H]1OC(=O)c1cc(O)c(O)c(OC(=O)c2cc(O)c(O)c(O)c2)c1)c1cc(O)c(O)c(OC(=O)c2cc(O)c(O)c(O)c2)c1
active: [4] 6.1 µM | CD38, CD38 (gene 952) 9.88 µM | CD40, CD40 (gene 958) 8.21 µM | CD69, CD69 (gene 969) 6.1 µM | [5] 6.1 µM | [7] 6.1 µM
inactive: [1] | [3] | [6]

NC(=O)NO
not listed: [7]
inactive: all other assays above

O=C(NS(=O)(=O)/C=C/c1ccccc1)c1ccc(F)cc1Cl
active: CD40, CD40 (gene 958) 9.37 µM
not listed: [7]
inactive: all other assays above
